Compound activity as filed in PubChem BioAssay.
Shown are actives, neighbours in structure and some others; about 2.3% of the full set was active somewhere.
CHO-K1 Ca antag – M1 antagonist counterscreen hit in parental CHO-K1 cells | ATP-induced calcium, Fluo-8 fluorescence | inhibition, % at 3 µM | 360,000 tested, 0.6% active | AID 602250;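 active = inhibition above a per-plate cutoff, the plate's mean sample inhibition plus 3 SD, cut at about 24% in these data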
CHO-K1 Ca PAM – nonselective calcium activators in parental CHO-K1 cells, primary screen, counter-screen for M1 PAM project, cell-based, Fluo-8 calcium fluorescence, full deck, 1536-well. ATP EC20; 0% at ATP EC20, 100% at ATP max. 360,000 tested, 0.02% active. activation, % at 3 µM. AID 602247, 2012;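 active = activation above the run cutoff, the mean activation of all test compounds plus 3 SD, cut at about 40% in these data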;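 note: peak over basal fluorescence ratio in a 140 s read after ATP addition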
CHRM1 PAM – human M1 muscarinic receptor positive allosteric modulators, primary screen, CHO-K1 cells, Fluo-8 calcium fluorescence, 1536-well | activation, % at 3 µM | AID 588819, 2011 | 360,000 tested, 0.088% active | CHO-K1 hM1, ACh EC20; 0% = ACh EC20, 100% = maximal ACh | Muscarinic acetylcholine receptor M1 (Homo sapiens), P11229; in the data active = activation above about 19%, passing the limit was not always enough
Target sequence (P11229 whole entry, looked up): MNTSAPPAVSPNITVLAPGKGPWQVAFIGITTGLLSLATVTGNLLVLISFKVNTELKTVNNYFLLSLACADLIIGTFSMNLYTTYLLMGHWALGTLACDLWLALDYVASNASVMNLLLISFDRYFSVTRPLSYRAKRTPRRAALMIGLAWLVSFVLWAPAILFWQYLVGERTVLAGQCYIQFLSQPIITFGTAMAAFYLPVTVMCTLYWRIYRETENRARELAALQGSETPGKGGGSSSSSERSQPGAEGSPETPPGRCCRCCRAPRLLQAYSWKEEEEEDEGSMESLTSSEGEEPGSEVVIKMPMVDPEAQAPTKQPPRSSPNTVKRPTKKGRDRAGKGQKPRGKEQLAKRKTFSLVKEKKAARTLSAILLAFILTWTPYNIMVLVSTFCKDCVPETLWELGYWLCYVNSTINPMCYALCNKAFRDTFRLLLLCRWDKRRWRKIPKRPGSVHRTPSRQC
M1 antag – human M1 muscarinic receptor antagonists, primary screen, CHO-K1 cells, Fluo-8 calcium fluorescence, 1536-well. AID 588852, 2011. inhibition, % at 3 µM. CHO-K1 hM1, ACh EC80 antagonist. 360,000 tested, 1.3% active. Muscarinic acetylcholine receptor M1 (Homo sapiens), P11229;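 active = percent inhibition above its own plate's cutoff, namely the mean of that plate's compound wells plus 3 SD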;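 note: peak over basal fluorescence ratio during 140 s after agonist addition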
M1 ag parental – counter-screen for M1 agonists: effect in parental CHO-K1 cells. Fluo-8 calcium fluorescence; scaled to maximal ATP response, vehicle zero. 360,000 tested, 0.48% active. activation, % at 3 µM; in the data active = activation above about 15%;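 note: untransfected CHO-K1 host cells lacking M1 receptor as counterscreen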
M1 ag – human M1 muscarinic receptor agonists, primary screen, Fluo-8 calcium fluorescence, CHO-K1 cells, HTS. AID 588814, 2011. activation, % at 3 µM. CHO-K1 hM1, agonist mode; 0% DMSO, 100% acetylcholine EC100. 360,000 tested, 0.33% active. Muscarinic acetylcholine receptor M1 (Homo sapiens), P11229;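 active = activation above the run's mean compound activation plus 3 SD, cut at about 16% in these data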;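 note: peak over basal fluorescence ratio within a 140 s kinetic read after compound addition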
A number is an active result; 0 = inactive; - = no result given.

SMILES | CHO-K1 Ca antag | CHO-K1 Ca PAM | CHRM1 PAM | M1 antag | M1 ag parental | M1 ag
O=C(CNS(=O)(=O)c1ccc(Cl)c(C(F)(F)F)c1)NC1CCCCCC1 | 0 | 0 | 0 | 0 | 0 | 0
O=C(NCc1ccco1)Nc1ccc([N+](=O)[O-])cc1 | 0 | 0 | 0 | 0 | 0 | 0
COC(=O)c1ccccc1NC(=O)NCc1ccncc1 | 0 | 0 | 0 | 0 | 16 | 0
CCCc1nnc(NC(=O)CCC(=O)N2CCN(Cc3ccc(OC)c(F)c3)CC2)s1 | 0 | 0 | 0 | 49.2 | 0 | 0
O=C(COC(=O)c1ccc(=O)[nH]c1)Nc1cccc(S(=O)(=O)N2CCOCC2)c1 | 0 | 0 | 0 | 0 | 0 | 0
CCCn1c(NC(=O)c2ccc(Cl)c(S(=O)(=O)N3CCCC3)c2)nc2ccccc21 | 0 | 0 | 0 | 35 | 0 | 0
CN(C)c1ccc2c3c(ccc(N(C)C)c13)C(=O)OC2 | 0 | 0 | 0 | 0 | 0 | 0
C=CCOC(=O)C1=C(C)NC(=S)C(C#N)(CC=C)C1c1ccccc1Cl (stereo not given) | 0 | 0 | 0 | 0 | 17 | 0
CO/N=C/c1ccc(N2CCN(C(=O)c3ccc(Cl)cc3Cl)CC2)c([N+](=O)[O-])c1 | 0 | 0 | 0 | 24 | 0 | 0
COc1ccc(N(C)S(=O)(=O)c2cccc(C(=O)OCC(=O)Nc3cc(C)ccc3OC)c2)cc1 | 0 | 0 | 0 | 36 | 0 | 0
COc1ccc(C(=O)NCC(c2ccco2)N2CCc3ccccc32)cc1 (stereo not given) | 0 | 0 | 0 | 0 | 0 | 0
Cc1ccc2nc(SCc3nc4c(cnn4-c4ccccc4)c(=O)[nH]3)[nH]c2c1 | 26.9 | 0 | 0 | 0 | 0 | 0
CCOC(=O)C1(Cc2ccccc2)CCCN(Cc2ccncc2)C1 (stereo not given) | 0 | 0 | 0 | 0 | 0 | 0
Cc1ccc(NC(=O)COc2cccc(C)c2C)cc1S(=O)(=O)N1CCCCCC1 | 0 | 0 | 0 | 0 | 0 | 0
c1ccc2c(CCNc3ncnc4nc[nH]c34)cccc2c1 | 0 | 0 | 0 | 54 | 0 | 0
Cc1ccc(NC(=O)COC(=O)c2cccc(C)c2[N+](=O)[O-])cc1S(=O)(=O)N1CCCCC1 | 0 | 0 | 0 | 27.6 | 0 | 0
CCCOc1ccc(CNC(=O)CCC(=O)n2ncc3cc(C)ccc32)cc1 | 0 | 0 | 0 | 0 | 0 | 0
Cc1cc(C)n(CC(=O)N2c3ccccc3Sc3ccccc32)n1 | 0 | 0 | 0 | 38 | 0 | 0
COc1ccc(Br)cc1S(=O)(=O)NCCc1cccs1 | 0 | 0 | 0 | 0 | 0 | 0
CCC(Oc1ccccc1)C(=O)Nc1ccc(S(=O)(=O)Nc2cc(C)on2)cc1 (stereo not given) | 0 | 0 | 29.1 | 0 | 0 | 0
Fc1ccc(-c2[nH]ncc2CN2CCN(c3ccc(F)cc3)CC2)cc1 | 0 | 0 | 0 | 0 | 0 | 16.8
NNC(=O)Cc1cccc2ccc(Cl)cc12 | 0 | 0 | 0 | 0 | 0 | 0
CC/C(=N\NC(=O)CSCc1ccccc1Cl)c1ccc2c(c1)OCCO2 | 0 | 0 | 0 | 0 | 0 | 0
CCc1ccc(C2C(C#N)=C(N)SC(N)=C2C#N)cc1 | 0 | 0 | 0 | 0 | 21 | 17
O=C(Nc1ccc(Cl)c(Cl)c1)c1cccc(S(=O)(=O)NCc2cccnc2)c1 | 28.2 | 0 | 0 | 0 | 19.8 | 0
SMILES | CHO-K1 Ca antag | CHO-K1 Ca PAM | CHRM1 PAM | M1 antag | M1 ag parental | M1 ag
CN(c1ccc(Br)cc1)S(=O)(=O)c1ccc2[nH]cc(C(=O)NCCN3CCOCC3)c(=O)c2c1 | 0 | 0 | 0 | 0 | 0 | 0
COc1ccccc1CN(C)C(=O)COC(=O)c1cc(C)oc1C | 0 | 0 | 0 | 0 | 0 | 0
CCOC(=O)c1cc(C(C)(C)C)oc1CNC(=O)c1c(C)oc2c1CCCC2 | 0 | 0 | 0 | 0 | 0 | 0
O=C(NCCN1CCOCC1)c1ccc(Cl)c(S(=O)(=O)N2CCCCC2)c1 | 0 | 0 | 0 | 49 | 0 | 0
Cc1cc(C)n(S(=O)(=O)c2ccc3oc(=O)ccc3c2)n1 | 0 | 0 | 0 | 0 | 0 | 0
COc1ccccc1NC(=O)CSc1nc2ccccc2cc1Cc1ccccc1 | 0 | 42 | 0 | 0 | 0 | 0
CCC(C(=O)Nc1cccc(C(=O)O)c1C)c1ccccc1 (stereo not given) | 0 | 0 | 0 | 0 | 0 | 0
CC(C)n1cnnc1SCC(=O)NC(=O)c1ccccc1 | 0 | 0 | 0 | 0 | 0 | 0
COc1cc(SC)ccc1C(=O)OCC(=O)NCCNC(=O)COC(=O)c1ccc(SC)cc1OC | 0 | 0 | 0 | 0 | 0 | 0
CCN1CCCC1CNCc1ccccc1OCc1ccc(F)cc1 (stereo not given) | 0 | 0 | 0 | 32 | 0 | 0
COc1cccc(CNC(=O)CN2C(=O)CSc3ccc(S(=O)(=O)N4CCCC4)cc32)c1 | 0 | 0 | 0 | 0 | 0 | 0
CCN1CCN(c2ccc(NC(=O)c3cccc(S(=O)(=O)N4CCCC4)c3)cc2)CC1 | 0 | 0 | 0 | 74.3 | 0 | 0
CCCS(=O)(=O)NC(=O)C1(C)CCCN(C(=O)c2ccccc2Br)C1 (stereo not given) | 0 | 0 | 0 | 0 | 0 | 0
C[C@H](CO)N1C[C@H](C)[C@@H](CN(C)S(=O)(=O)c2cccs2)Oc2ccc(NC(=O)CCC(F)(F)F)cc2C1=O | 0 | 0 | 0 | 57 | 0 | 0
N#C/C(=C\c1ccc(N2CCCCC2)o1)C(N)=O | 0 | 0 | 0 | 0 | 0 | 0
C[C@@H](NC(=O)Cn1cnc2c(NCc3ccccc3)ncnc21)c1cccc2ccccc12 | 0 | 0 | 0 | 0 | 0 | 48
CN(C)c1ccc(/C=C/C(=O)c2ccc(O)cc2)cc1 | 25.1 | 0 | 0 | 0 | 53.0 | 52.7
COc1ccc(NC(=O)Cn2nnc(C(=O)NCCc3ccccc3)c2N)cc1 | 0 | 0 | 0 | 0 | 19 | 0
O=C(CC(c1ccccc1)c1cc(Cl)ccc1O)N1CCCC1 (stereo not given) | 0 | 0 | 0 | 0 | 0 | 0
CC1CC(=O)C2=C(C1)Nc1ncnn1C2c1ccccc1 (stereo not given) | 28.0 | 0 | 0 | 0 | 0 | 0
CN(C)[C@@H]1CCC[C@@H]1OC(=O)C(c1ccccc1)c1ccccc1 | 0 | 0 | 0 | 31 | 0 | 0
CCCCNC(=O)C1CCN(Cc2ccc(OCc3ccccc3)c(OC)c2)CC1 | 0 | 0 | 0 | 0 | 0 | 0
CCCCCn1c(=O)[nH]c2cc(C(=O)O)ccc2c1=O | 0 | 0 | 0 | 0 | 0 | 0
CCOc1ccccc1N(CC(=O)NCCSc1ccccc1)S(C)(=O)=O | 0 | 0 | 0 | 0 | 0 | 0
CN(C)CC#CCC(O)(c1ccccc1)C1CCCCC1 (stereo not given) | 0 | 0 | 0 | 100 | 0 | 0
NC(=O)CCN1CCN(Cc2nc(C(c3ccccc3)c3ccccc3)no2)CC1 | 0 | 0 | 0 | 29 | 0 | 0
Cc1ccc(NC(=O)COC(=O)c2ccccc2F)cc1S(=O)(=O)N1CCCCC1 | 0 | 0 | 0 | 0 | 0 | 0
